Among the data in PubChem BioAssay (NCATS) are outcome values, retold here.

Activity calls are given as the source filed them. Calls come from the whole dose curve; as a rule, active = well fitted activation curve with a large enough effect; inconclusive = small, poorly fitted or top-dose-only effect; inactive = no such curve, though single readings can be large or run the other way.

For the assay, the target named is Cytochrome P450 3A4 (Homo sapiens) (UniProt P08684). Nature of the assay: qHTS Assay for Activators of Cytochrome P450 3A4 (AID 885). Note: nearly all actives have a fitted effect of over 65% in size. The settings on record: recombinant CYP3A4, Luciferin-PPXE luminescence, 60 min; series mostly up to 57.1 µM. The method, then: NIH Molecular Libraries Screening Centers Network [MLSCN]
Sequence of Cytochrome P450 3A4 (Homo sapiens) (P08684 whole entry, looked up): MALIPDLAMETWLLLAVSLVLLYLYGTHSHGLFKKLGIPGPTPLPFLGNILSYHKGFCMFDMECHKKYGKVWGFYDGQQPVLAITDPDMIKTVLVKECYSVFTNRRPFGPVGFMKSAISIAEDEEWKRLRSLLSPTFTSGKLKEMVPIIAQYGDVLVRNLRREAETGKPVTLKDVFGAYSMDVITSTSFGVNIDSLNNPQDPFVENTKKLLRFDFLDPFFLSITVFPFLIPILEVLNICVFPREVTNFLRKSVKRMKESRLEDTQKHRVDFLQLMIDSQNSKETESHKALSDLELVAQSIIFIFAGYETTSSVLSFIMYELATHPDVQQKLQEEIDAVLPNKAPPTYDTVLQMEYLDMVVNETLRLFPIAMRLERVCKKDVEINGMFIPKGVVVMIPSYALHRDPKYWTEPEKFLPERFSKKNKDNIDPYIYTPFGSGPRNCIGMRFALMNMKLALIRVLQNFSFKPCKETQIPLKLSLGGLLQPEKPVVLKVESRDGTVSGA
NIH Chemical Genomics Center [NCGC]
The P450 gene superfamily is involved in the metabolism and clearance of xenobiotics. This assay used human CYP3A4 to measure the dealkylation of luciferin-6' phenylpiperazinylyl (Luciferin-PPXE; […]) to luciferin. The luciferin is then measured by luminescence after the addition of a luciferase detection reagent. Luciferin-PPXE concentration in the assay was equal to its KM for CYP3A4. Inhibitors and some substrates limit the production of luciferin, and decrease measured luminescence; activators increase the production of luciferin and luminescence.
NCGC Assay Protocol Summary:
Two uL of enzyme and substrate mix (final concentrations: 20nM CYP3A4, 25uM Luciferin-PPXE, 200mM KPO4) were dispensed into a white, solid bottom 1536-well microtiter plate. 23nL of compound was transferred by a pin tool. The plate was incubated at RT for 10 min. Two uL of an NADPH regeneration solution (Promega supplied reagent) was dispensed and the reaction was allowed to continue for 60 min at RT. Then the reaction was stopped by reconstituted luciferin detection buffer. After another 20 min of incubation the plate was read on the ViewLux (Perkin Elmer) at 60 sec exposure and 2x2 binning. This protocol was carried out with Promega-Glo reagents and further information can be found at http://www.promega.com/tbs/tb325/tb325.pdf. Data were normalized to the to AC100 inhibition (57 uM ketoconazole).
Keywords: P450, CYP2D6, Luciferase, MLSMR, MLSCN, NIH Roadmap, qHTS, NCGC
As to `CCN(CC)CCNc1ccc(CO)c2sc3ccccc3c(=O)c12`, the outcome was inactive.

Consider `CN1CCC[C@@H]1CCO[C@](C)(c1ccccc1)c1ccc(Cl)cc1`, for which the result was inactive.

As for `Nc1ccc(S(=O)(=O)Nc2cnc3ccccc3n2)cc1`, the outcome was inactive.

With `CCN(CC)CCOC(=O)C(Cc1cccc2ccccc12)CC1CCCO1` (stereo not drawn), the outcome was inactive. The result for `Cc1c(-c2ccccc2)oc2c(C(=O)OCCN3CCCCC3)cccc2c1=O` reads “inactive”; that for `O=C(CCCN1CC=C(n2c(=O)[nH]c3ccccc32)CC1)c1ccc(F)cc1`, “inactive”; that for `COc1cc(N)c(Cl)cc1C(=O)NC1CCN(Cc2ccccc2)CC1`, “inactive”.

Turning to `CCOC(=O)c1ccc(N)cc1`, the outcome was inactive.

With `O=C1C(CCS(=O)c2ccccc2)C(=O)N(c2ccccc2)N1c1ccccc1` (stereo not drawn), the outcome was inactive. For the compound `NS(=O)(=O)Cc1noc2ccccc12`, the result was inactive. For `Cc1cc(-c2ccccc2)nnc1NCCN1CCOCC1`, the result was inactive.

As to `CC[C@H](c1ccc(O)cc1)[C@@H](CC)c1ccc(O)cc1`, the outcome was inactive. With `CN(C)CCC[C@@]1(c2ccc(F)cc2)OCc2cc(C#N)ccc21`, the outcome was inactive.
